# In ChEMBL document CHEMBL2218924, “A broad activity screen in support of a chemogenomic map for kinase signalling research and drug discovery” (Biochem J, 2013):
# Key:
# [1] = target: T1, Ephrin type-A receptor 3 (Homo sapiens) (UniProt P29320); conditions: at 10 µM
# T1 sequence (whole entry): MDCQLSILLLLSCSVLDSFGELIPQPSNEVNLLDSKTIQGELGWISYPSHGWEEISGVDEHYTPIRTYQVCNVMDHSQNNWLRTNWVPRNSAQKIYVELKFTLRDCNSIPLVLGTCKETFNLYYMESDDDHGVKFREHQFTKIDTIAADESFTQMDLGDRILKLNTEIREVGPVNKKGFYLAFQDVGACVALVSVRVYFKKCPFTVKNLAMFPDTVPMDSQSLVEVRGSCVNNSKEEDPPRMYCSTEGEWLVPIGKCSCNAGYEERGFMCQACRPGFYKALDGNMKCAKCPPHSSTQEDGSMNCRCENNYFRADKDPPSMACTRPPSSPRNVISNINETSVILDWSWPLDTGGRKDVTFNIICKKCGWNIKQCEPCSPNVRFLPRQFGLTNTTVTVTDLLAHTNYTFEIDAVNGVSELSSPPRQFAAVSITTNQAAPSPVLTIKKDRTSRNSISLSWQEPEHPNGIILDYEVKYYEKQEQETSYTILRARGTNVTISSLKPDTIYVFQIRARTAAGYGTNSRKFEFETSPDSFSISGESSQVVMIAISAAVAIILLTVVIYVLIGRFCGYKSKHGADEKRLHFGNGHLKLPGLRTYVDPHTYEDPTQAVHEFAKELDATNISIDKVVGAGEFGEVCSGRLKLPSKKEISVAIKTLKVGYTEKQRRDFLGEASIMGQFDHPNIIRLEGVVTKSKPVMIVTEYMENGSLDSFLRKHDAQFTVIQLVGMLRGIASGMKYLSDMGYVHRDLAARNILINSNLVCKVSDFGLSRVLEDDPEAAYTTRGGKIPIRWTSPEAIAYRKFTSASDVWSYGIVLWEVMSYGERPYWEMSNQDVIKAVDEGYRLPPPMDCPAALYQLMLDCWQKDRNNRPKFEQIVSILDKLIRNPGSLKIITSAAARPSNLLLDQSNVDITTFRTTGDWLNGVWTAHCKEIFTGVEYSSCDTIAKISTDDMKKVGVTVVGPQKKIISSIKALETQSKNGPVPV
# [2] = target: Ephrin type-A receptor 4 (Homo sapiens) (UniProt P54764); conditions: at 1 µM
# Ephrin type-A receptor 4 (Homo sapiens), sequence (P54764 whole entry): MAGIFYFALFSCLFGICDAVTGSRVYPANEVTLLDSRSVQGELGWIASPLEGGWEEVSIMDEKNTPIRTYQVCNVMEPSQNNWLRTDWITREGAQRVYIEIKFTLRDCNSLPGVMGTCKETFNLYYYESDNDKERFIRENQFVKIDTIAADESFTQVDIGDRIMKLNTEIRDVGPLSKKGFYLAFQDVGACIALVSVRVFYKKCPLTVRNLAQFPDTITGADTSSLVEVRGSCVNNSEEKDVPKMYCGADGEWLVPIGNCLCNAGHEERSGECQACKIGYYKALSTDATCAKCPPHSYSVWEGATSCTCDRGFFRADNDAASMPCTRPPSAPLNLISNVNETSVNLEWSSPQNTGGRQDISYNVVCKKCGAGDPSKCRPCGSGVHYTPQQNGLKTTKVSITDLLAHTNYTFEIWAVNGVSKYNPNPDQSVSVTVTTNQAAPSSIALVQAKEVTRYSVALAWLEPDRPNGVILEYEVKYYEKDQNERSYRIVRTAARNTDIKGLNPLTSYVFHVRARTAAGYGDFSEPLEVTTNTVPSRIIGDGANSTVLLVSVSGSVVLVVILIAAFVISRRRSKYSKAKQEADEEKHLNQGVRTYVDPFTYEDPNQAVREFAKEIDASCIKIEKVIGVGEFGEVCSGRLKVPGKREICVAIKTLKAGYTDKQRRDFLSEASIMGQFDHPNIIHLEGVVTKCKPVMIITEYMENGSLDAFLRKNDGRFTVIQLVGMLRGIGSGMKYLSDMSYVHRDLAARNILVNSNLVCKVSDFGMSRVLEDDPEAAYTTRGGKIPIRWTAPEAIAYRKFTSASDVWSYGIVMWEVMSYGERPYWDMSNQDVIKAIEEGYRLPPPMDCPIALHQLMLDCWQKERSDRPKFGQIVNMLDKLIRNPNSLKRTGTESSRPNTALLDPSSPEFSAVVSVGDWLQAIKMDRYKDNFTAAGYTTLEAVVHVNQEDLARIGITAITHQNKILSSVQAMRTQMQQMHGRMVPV
# [3] = target: Ephrin type-A receptor 4 (Homo sapiens) (UniProt P54764); conditions: at 10 µM
# [4] = target: Ephrin type-A receptor 5 (Homo sapiens) (UniProt P54756); conditions: at 1 µM
# Ephrin type-A receptor 5 (Homo sapiens), sequence (P54756 whole entry): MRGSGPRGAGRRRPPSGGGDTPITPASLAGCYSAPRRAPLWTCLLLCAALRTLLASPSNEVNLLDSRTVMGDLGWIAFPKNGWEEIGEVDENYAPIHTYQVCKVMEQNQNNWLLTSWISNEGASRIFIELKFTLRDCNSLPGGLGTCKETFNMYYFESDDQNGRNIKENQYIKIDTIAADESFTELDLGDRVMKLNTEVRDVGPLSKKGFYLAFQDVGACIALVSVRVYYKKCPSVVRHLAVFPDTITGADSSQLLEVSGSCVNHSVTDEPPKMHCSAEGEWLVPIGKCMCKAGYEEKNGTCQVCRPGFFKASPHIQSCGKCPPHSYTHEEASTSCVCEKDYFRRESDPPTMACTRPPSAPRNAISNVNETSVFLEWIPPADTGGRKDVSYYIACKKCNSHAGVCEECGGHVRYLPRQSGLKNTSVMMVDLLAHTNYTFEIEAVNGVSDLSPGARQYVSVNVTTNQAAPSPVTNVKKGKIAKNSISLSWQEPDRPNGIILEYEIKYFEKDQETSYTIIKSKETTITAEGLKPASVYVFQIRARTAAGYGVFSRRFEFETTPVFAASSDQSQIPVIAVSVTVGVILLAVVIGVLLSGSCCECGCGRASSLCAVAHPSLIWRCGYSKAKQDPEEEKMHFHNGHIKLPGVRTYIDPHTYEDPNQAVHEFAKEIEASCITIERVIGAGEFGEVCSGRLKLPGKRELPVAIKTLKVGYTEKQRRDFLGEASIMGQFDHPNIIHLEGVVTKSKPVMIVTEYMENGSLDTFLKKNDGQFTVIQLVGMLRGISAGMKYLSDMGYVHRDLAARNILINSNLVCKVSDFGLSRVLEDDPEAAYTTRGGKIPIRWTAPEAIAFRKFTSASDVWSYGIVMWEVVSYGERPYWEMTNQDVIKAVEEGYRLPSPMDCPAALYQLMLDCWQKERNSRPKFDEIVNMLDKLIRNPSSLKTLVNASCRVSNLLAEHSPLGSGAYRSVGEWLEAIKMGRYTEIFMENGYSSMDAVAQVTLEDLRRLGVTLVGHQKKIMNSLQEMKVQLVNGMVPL
# [5] = target: Ephrin type-A receptor 5 (Homo sapiens) (UniProt P54756); conditions: at 10 µM
# [6] = target: Ephrin type-A receptor 7 (Homo sapiens) (UniProt Q15375); conditions: at 1 µM
# Ephrin type-A receptor 7 (Homo sapiens), sequence (Q15375 28-998 limits assumed): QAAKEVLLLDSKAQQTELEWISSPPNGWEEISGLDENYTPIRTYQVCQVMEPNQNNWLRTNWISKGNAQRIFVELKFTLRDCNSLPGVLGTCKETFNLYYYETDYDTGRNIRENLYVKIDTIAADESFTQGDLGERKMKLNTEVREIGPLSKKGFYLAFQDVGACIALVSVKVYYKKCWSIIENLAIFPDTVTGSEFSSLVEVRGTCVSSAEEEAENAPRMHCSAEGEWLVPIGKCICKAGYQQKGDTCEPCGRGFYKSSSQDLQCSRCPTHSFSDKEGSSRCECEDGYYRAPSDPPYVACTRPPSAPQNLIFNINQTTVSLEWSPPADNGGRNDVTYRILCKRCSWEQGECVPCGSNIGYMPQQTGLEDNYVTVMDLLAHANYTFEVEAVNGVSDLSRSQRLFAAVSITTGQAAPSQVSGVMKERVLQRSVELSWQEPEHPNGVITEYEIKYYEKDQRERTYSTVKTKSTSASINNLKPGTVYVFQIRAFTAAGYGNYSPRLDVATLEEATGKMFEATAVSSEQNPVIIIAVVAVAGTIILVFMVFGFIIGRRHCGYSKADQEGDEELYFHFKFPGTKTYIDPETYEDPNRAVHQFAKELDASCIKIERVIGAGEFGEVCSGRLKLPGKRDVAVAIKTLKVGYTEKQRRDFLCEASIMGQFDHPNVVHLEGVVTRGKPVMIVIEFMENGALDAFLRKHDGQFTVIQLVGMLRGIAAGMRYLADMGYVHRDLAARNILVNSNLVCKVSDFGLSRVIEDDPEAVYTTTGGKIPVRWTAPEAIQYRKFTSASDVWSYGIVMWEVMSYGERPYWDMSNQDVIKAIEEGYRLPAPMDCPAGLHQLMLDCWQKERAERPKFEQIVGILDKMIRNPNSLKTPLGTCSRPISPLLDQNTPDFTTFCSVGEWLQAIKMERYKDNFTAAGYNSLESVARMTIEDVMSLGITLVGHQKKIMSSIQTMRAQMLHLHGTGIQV
# [7] = target: Ephrin type-A receptor 7 (Homo sapiens) (UniProt Q15375); conditions: at 10 µM
# [8] = target: T2, Ephrin type-A receptor 8 (Homo sapiens) (UniProt P29322); conditions: at 1 µM
# T2 sequence (whole entry): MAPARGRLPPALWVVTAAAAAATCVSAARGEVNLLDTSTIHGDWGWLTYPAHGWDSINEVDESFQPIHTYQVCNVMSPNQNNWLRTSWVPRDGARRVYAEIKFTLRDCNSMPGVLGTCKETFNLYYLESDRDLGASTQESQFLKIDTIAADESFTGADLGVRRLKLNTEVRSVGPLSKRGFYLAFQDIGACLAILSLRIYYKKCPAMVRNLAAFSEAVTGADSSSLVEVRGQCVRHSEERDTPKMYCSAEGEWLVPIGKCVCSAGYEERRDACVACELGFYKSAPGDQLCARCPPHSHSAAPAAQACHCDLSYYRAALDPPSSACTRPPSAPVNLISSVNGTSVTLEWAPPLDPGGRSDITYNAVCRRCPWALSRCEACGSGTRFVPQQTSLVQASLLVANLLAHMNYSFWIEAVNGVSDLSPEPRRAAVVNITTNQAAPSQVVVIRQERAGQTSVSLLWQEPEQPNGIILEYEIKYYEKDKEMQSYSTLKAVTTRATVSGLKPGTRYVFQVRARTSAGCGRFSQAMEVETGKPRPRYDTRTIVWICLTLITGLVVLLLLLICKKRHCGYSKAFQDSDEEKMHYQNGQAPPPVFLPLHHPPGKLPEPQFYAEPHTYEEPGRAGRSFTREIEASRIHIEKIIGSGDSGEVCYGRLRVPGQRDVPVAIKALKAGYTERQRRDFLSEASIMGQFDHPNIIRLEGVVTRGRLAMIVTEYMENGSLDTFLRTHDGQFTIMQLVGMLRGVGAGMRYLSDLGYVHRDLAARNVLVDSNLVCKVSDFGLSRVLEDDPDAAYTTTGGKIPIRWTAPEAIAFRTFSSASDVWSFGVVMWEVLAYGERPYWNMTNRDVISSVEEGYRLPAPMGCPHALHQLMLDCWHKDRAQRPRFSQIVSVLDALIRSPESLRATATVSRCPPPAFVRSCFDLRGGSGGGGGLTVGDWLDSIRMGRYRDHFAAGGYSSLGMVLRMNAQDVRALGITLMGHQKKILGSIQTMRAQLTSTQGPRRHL
# [9] = target: T2, Ephrin type-A receptor 8 (Homo sapiens); conditions: at 10 µM
# [10] = target: T3, Ephrin type-B receptor 1 (Homo sapiens) (UniProt P54762); conditions: at 1 µM
# T3 sequence (whole entry): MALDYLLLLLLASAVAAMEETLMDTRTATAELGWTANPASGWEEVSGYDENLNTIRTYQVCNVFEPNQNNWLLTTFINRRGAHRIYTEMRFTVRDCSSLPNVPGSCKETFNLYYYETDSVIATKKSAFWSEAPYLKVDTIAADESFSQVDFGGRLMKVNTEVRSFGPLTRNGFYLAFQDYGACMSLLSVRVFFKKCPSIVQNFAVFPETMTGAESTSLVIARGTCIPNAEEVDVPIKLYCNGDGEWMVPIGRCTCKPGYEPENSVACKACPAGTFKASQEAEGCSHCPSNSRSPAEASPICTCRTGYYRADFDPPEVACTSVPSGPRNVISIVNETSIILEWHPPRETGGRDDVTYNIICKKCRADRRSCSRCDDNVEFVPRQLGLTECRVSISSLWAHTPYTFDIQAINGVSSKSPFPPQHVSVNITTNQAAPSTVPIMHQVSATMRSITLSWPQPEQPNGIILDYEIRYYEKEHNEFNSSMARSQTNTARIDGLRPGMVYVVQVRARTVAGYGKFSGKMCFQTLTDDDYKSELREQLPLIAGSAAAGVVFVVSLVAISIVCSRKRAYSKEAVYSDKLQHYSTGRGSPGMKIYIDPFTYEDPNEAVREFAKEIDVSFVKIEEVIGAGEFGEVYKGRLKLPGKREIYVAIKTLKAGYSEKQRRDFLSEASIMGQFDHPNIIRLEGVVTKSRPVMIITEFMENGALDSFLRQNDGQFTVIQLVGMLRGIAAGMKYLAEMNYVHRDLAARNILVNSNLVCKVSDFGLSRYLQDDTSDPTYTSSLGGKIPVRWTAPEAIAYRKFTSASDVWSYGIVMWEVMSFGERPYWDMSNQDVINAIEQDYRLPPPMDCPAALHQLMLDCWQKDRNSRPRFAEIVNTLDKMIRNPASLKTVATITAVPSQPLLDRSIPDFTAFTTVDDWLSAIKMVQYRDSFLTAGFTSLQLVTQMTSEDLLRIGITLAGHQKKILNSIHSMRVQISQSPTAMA
# [11] = target: T3, Ephrin type-B receptor 1 (Homo sapiens); conditions: at 10 µM
# [12] = target: T4, Ephrin type-B receptor 3 (Homo sapiens) (UniProt P54753); conditions: at 10 µM
# T4 sequence (whole entry): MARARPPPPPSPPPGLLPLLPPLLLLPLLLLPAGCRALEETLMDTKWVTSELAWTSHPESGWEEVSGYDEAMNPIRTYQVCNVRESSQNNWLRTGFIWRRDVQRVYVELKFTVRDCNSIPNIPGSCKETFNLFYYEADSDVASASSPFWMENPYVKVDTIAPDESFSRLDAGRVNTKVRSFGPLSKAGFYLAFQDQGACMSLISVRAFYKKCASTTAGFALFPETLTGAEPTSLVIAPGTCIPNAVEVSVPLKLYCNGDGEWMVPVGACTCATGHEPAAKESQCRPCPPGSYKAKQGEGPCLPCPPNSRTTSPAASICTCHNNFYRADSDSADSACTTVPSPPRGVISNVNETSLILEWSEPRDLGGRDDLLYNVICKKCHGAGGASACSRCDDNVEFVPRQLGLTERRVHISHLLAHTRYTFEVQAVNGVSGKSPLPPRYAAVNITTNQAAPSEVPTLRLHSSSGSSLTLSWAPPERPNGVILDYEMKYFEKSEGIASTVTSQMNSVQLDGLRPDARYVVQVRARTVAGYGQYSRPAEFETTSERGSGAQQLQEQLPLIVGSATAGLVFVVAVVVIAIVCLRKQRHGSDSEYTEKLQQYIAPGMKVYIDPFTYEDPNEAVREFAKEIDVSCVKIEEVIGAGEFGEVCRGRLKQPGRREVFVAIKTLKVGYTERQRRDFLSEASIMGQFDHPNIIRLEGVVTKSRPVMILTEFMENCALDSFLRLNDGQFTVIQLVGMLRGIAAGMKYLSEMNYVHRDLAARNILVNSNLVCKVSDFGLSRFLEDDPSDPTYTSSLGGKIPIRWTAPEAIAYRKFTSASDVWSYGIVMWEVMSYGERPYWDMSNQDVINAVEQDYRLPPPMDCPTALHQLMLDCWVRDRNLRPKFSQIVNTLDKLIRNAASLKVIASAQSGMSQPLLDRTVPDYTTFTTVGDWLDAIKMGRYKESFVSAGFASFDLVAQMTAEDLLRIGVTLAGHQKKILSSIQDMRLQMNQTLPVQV
# [13] = target: T5, Ephrin type-B receptor 4 (Homo sapiens) (UniProt P54760); conditions: at 1 µM
# T5 sequence (whole entry): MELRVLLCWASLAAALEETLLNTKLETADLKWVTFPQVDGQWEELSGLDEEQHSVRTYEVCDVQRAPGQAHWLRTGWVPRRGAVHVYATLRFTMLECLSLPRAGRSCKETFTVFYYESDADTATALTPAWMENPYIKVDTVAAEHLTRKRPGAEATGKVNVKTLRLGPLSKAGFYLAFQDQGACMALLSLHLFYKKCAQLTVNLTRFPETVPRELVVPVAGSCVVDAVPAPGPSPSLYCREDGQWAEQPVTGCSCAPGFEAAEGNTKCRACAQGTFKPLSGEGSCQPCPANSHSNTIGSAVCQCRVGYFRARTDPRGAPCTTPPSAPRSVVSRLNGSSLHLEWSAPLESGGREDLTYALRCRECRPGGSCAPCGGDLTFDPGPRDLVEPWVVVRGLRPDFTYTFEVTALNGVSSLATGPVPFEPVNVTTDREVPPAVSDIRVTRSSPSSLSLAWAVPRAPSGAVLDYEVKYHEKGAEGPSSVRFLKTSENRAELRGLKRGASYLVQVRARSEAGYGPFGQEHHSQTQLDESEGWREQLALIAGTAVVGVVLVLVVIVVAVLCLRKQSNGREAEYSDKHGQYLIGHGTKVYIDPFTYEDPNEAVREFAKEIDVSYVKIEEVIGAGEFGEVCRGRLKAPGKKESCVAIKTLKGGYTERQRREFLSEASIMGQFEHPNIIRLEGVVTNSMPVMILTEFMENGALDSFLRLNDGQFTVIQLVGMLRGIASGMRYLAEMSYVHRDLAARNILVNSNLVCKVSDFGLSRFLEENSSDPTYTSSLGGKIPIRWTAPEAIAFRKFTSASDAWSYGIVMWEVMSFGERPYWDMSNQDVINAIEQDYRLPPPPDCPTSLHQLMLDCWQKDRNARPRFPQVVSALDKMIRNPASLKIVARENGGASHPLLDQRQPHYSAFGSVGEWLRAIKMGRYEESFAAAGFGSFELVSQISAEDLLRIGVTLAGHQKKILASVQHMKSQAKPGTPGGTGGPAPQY
# [14] = target: T5, Ephrin type-B receptor 4 (Homo sapiens); conditions: at 10 µM
# [15] = target: Receptor tyrosine-protein kinase erbB-4 (Homo sapiens) (UniProt Q15303); conditions: at 1 µM
# Receptor tyrosine-protein kinase erbB-4 (Homo sapiens), sequence (Q15303 whole entry): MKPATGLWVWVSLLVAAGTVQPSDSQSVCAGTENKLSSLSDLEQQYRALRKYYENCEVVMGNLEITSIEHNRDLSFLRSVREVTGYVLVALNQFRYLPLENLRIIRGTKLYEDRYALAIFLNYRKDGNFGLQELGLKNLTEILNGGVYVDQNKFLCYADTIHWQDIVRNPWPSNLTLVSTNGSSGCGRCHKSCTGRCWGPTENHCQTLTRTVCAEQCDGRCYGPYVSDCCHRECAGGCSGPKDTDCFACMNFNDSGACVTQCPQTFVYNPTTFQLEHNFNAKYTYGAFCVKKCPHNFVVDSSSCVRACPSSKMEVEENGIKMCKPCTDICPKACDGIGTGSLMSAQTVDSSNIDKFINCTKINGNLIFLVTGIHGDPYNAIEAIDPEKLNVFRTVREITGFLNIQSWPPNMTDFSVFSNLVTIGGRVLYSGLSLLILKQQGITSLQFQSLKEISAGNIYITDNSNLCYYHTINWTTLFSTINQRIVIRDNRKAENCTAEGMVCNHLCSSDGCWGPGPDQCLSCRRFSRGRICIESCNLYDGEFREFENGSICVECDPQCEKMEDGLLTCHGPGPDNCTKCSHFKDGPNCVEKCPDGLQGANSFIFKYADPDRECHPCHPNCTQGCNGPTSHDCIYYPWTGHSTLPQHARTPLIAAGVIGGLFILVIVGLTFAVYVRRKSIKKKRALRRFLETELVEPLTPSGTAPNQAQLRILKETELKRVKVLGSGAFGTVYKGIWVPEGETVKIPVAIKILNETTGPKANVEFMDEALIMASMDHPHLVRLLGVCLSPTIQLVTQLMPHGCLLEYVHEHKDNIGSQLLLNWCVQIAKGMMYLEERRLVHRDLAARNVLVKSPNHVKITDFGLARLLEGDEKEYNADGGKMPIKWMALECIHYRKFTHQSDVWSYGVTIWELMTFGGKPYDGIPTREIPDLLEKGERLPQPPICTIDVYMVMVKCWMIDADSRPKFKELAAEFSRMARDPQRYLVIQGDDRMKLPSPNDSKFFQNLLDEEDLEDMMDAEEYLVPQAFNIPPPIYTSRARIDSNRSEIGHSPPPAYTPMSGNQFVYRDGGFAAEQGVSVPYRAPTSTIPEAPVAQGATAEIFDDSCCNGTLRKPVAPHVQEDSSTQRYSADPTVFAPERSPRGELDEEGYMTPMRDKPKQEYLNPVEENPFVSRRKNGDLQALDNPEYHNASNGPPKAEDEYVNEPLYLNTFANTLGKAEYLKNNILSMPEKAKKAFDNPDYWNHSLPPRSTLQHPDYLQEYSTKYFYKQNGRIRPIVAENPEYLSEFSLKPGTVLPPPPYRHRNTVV
# [16] = target: Receptor tyrosine-protein kinase erbB-4 (Homo sapiens) (UniProt Q15303); conditions: at 10 µM
# [17] = target: Focal adhesion kinase 1 (Homo sapiens) (UniProt Q05397); conditions: at 1 µM
structure (smiles),measurement,setting,value
COc1cc2ncnc(Nc3cccc(Cl)c3)c2cc1OC,residual activity,[1],42%
same,residual activity,[2],103%
same,residual activity,[3],57%
same,residual activity,[4],77%
same,residual activity,[5],27%
same,residual activity,[6],73%
same,residual activity,[7],22%
same,residual activity,[8],85%
same,residual activity,[9],35%
same,residual activity,[10],84%
same,residual activity,[11],24%
same,residual activity,[12],121%
same,residual activity,[13],45%
same,residual activity,[14],5%
same,residual activity,[15],35%
same,residual activity,[16],4%
same,residual activity,[17],146%
